Most compounds without a hit are left out; they make up all but 4.1% or so of the library.
ssDAF-12 act – activators of S. stercoralis DAF-12 nuclear receptor; HEK293 ssDAF-12/GRIP1 lit1-tk-luc reporter, luminescence; % of 3 µM dafachronic acid response; activation, % at 6.8 µM; 370,000 tested, 1% active;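 active = activation above the mean over all tested compounds plus 3 SD, cut at about 0.9% in these data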;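 note: 0% = DMSO-only wells and 100% = 3 µM delta7-dafachronic acid wells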
hgDAF-12 ag – agonists of H. glycines DAF-12 nuclear receptor; 370,000 tested, 1.8% active; HEK293 GAL4-hgDAF12 UAS-luciferase reporter, agonist luminescence; normalized to butyrate control; activation, % at 6.8 µM; AID 687014;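 active = activation above a cutoff set at the mean of all screened compounds plus 3 SD, cut at about 10% in these data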;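 note: 0% = DMSO wells and 100% = sodium butyrate wells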
DAX1 inh-1 – NR0B1 (DAX1) inhibition | 340,000 tested, 0.99% active | HEK293 Gal4-DAX1 luciferase reporter, luminescence | AID 504766 | P51843 | inhibition, % at 6.75 µM;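 active = inhibition above the mean over all tested compounds plus 3 SD, cut at about 4.2% in these data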;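 note: 0% = DAX1-transfected cells with DMSO and 100% = empty-vector control cells with DMSO; inhibition shows as a rise in luminescence from relieved DAX1 repression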
Target sequence (P51843 207-470 limits assumed): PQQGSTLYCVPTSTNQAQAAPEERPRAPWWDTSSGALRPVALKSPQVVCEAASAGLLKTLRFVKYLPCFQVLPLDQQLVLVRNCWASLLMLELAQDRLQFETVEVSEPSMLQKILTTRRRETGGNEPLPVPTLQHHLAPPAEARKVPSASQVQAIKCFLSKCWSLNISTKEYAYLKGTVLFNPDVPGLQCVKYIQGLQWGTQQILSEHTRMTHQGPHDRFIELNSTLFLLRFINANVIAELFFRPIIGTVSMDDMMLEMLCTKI
DAX1 inh-2 – inhibitors of DAX1 repression of SF-1 activated StAR promoter; inhibition, % at 6.8 µM; 370,000 tested, 1.1% active; HEK293T StAR-luciferase reporter, SF-1/DAX-1 repression relief; AID 652010;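 active = inhibition above the mean over all tested compounds plus 3 SD, cut at about 3.6% in these data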;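 note: 0% = DAX-1 cells with DMSO and 100% = cells lacking DAX-1 with DMSO; higher inhibition means more luminescence from relief of DAX-1 repression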
hcDAF-12 act – activators of H. contortus DAF-12 nuclear receptor; HEK293 hcDAF-12 lit1-tk-luc reporter, luminescence; 0% DMSO, 100% Δ7-dafachronic acid; activation, % at 6.8 µM; 370,000 tested, 1.4% active;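 active = activation above the mean of all tested compounds plus 3 SD, cut at about 5.5% in these data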;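 note: 100% = response to 3 µM Δ7-dafachronic acid high control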
The depositor's hits bear a star; / = no result shown.

SMILES | ssDAF-12 act | hgDAF-12 ag | DAX1 inh-1 | DAX1 inh-2 | hcDAF-12 act
Cc1nc2c(ncn2-c2ccccc2)c(=O)n1NC(=O)CN1CCCCC1 | -2 | 3 | 4.5* | 0 | 0
Cc1c(NC(=O)COC(=O)c2cccn2C)c(=O)n(-c2ccccc2)n1C | -1 | 0 | 4.4* | 1 | 1
CC(=O)OC12CCCN(C1)/C(=C/c1ccc(Cl)cc1)C2 (configuration not stated) | -2 | -2 | / | 0 | -4
O=C(OC12CCCN(C1)/C(=C/c1ccc(Cl)cc1)C2)c1ccc(Cl)cc1 (configuration not stated) | -1 | -1 | / | 1 | 0
Cc1oc(-c2ccc(Cl)cc2)nc1CS(=O)CC(=O)NCc1ccco1 (configuration not stated) | -1 | 11* | 0 | 0 | -2
CCCCSc1nnc(-c2ccccc2N)c(=O)[nH]1 | 0 | 11* | 0 | 1 | 5.9*
CC1Oc2ccccc2OC1C(=O)Nc1nccs1 (configuration not stated) | 1 | 7 | 1 | 1 | 3
O=C(O)CCC(=O)Nc1cccc2cccnc12 | 0 | -1 | 5.2* | 0 | -1
Cc1cccc(NC(=S)NNC(=O)c2cc3c(s2)CCC(C)C3)c1C (configuration not stated) | 20* | -3 | 0 | 0 | -1
COc1ccc(-n2c(SCC(=O)NCC3CCCO3)nc3ccccc3c2=O)cc1Cl (configuration not stated) | -1 | -4 | 0 | -2 | -2
CC(C)=CC(=O)NCCc1ccccc1 | -1 | 11* | 2 | 2 | 2
O=C(NC(Cc1c[nH]c2ccccc12)C(=O)O)c1ccccc1 (configuration not stated) | 1.2* | 1 | 1 | 1 | 3
Oc1ccc(/C=N/Nc2ccc(C(F)(F)F)cn2)c(O)c1 | -1 | -4 | 0 | -2 | -1
COC(=O)CCN(C(=O)c1ccc2c(c1)OCO2)c1ccccn1 | -1 | 0 | 0 | 1 | -1
COC(=O)Cc1nnn2c1[C@H](C)[C@H](c1cccc(OC)c1OC)OCC2 | -1 | 0 | / | 0 | -1
O=C(CSc1nnc(NC(=O)c2ccccc2F)s1)NCC1CCCO1 (configuration not stated) | -1 | 7 | 0 | 3.8* | 5
Nc1ccc(-c2cnc(-c3ccc(N)cc3)nc2)cc1 | 1 | 10* | -3 | 2 | 4
COc1ccc(/C=N/NC(=O)c2ccoc2C)cc1OC | 0 | 2 | 1 | 0 | 1
CC(C)(C)N=Cc1cc(-c2ccccc2)sc1O | 0 | 12* | 2 | 2 | 1
Cn1c2ccccc2c2cc([N+](=O)[O-])ccc21 | -1 | 3 | -2 | 1 | -1
c1ccc2cc3[nH]c(CNc4nc(N5CCOCC5)nc5c4ncn5-c4ccsc4)nc3cc2c1 | -2 | -5 | / | / | -5
O=C(O)c1ccc(NCc2nc3ccccc3n2Cc2ccccc2)cc1 | -1 | -1 | -1 | 0 | -1
Cc1cc(C)cc(OCC(=O)OCC(=O)NC2CCCCCCC2)c1 | -1 | 2 | 2 | 4.3* | 0
O=C(O)c1ccc(/C=C/c2nc3ccccc3c(=O)[nH]2)cc1 | -1 | 0 | 2 | 0 | 0
CCCC#Cc1cnc2c(c1)C(=O)N([C@H](C)CO)C[C@H](C)[C@@H](CN(C)C(=O)CCN1CCCCC1)O2 | -1 | 0 | 0 | 1 | -3
SMILES | ssDAF-12 act | hgDAF-12 ag | DAX1 inh-1 | DAX1 inh-2 | hcDAF-12 act
CCN(CC)c1ccc(C(=O)Nc2ccccc2)cc1[N+](=O)[O-] | 0 | 12* | 0 | 0 | 0
COc1cc(CC(=O)O)c([N+](=O)[O-])cc1OC | -1 | 2 | 2 | 0 | -1
C[C@@H]1CN([C@@H](C)COC(=O)C(C)(C)C)C(=O)c2cc(NC(=O)Nc3ccccc3)ccc2O[C@@H](C)CCCCO[C@H]1CN(C)S(=O)(=O)c1ccc(F)cc1 | -1 | -1 | / | / | -2
CN(C(=O)COC(=O)c1ccc2c(c1)OCO2)C1CCS(=O)(=O)C1 (configuration not stated) | -1 | 0 | 1 | 0 | 0
Cc1n[nH]c(C)c1S(=O)(=O)NCCc1ccccc1 | -2 | 1 | / | -1 | 0
O=C(NC1=NCCS1)c1ccc(C(F)(F)F)cc1 | -1 | 6 | 1 | 1 | 1
C[C@H]1[C@@H](OC(=O)Oc2ccc([N+](=O)[O-])cc2)CC[C@@]23CCCN2C(=O)CCC[C@@H]13 | -1 | -1 | / | / | -2
COC(=O)C1=C(C)N(Cc2ccc(Cl)cc2)C(=S)NC1c1ccc(OC)cc1 (configuration not stated) | -1 | -5 | / | 0 | -1
COc1ccc(C(=O)Nc2ccc(NC(=O)c3ccco3)cc2)cc1 | -1 | -2 | 1 | 0 | -4
O=C(N/N=C/c1c[nH]c2ccccc12)c1ccccc1 | 0 | 5 | 6.1* | 0 | 2
O=Cc1ccccc1OCc1ccc2c(c1)OCO2 | 0 | 10 | 4.5* | 1 | 5
COCCNC(=O)C(=O)NNS(=O)(=O)c1ccc2ccccc2c1 | -1 | 1 | 0 | 0 | -1
CN(c1ccccc1)S(=O)(=O)c1cccc(NC(=O)CCNC(=O)c2ccco2)c1 | -1 | 0 | 1 | -1 | -3
CC(C)(C)c1ccc(OCCC(=O)Nc2ccc(N3CCOCC3)cc2N2CCOCC2)cc1 | 0 | 1 | -2 | 4.0* | 0
O=C(Nc1ccccc1)C1Cc2ccccc2CN1C(=O)c1ccco1 (configuration not stated) | 1.0* | 13* | 3 | 3 | 6.3*
Nn1c(SCc2ccc([N+](=O)[O-])cc2)nnc1-c1n[nH]c2c1CCC2 | -2 | 4 | / | 0 | -1
CC1CN/C(=C\C(=O)c2ccccc2)C(=O)N1 (configuration not stated) | -1 | 8 | 0 | 2 | 1
Cc1ccc(OCC(=O)c2c[nH]c3ccccc23)c([N+](=O)[O-])n1 | 1 | 4 | 3 | 2 | 6.3*
CCOC(=O)CC[C@H]1CC[C@]2(CCCN(Cc3ccccc3)C2)O1 | 0 | 1 | / | 0 | 0
CCOC(=O)Cn1cc(CN2C(C(=O)OC)CN(Cc3ccc(Cl)cc3)CCS2(=O)=O)nn1 (configuration not stated) | 0 | 0 | / | 0 | 0
CC(C)CNc1cccc2c1S(=O)(=O)N(Cc1cn(Cc3cccc(C(F)(F)F)c3)nn1)Cc1ccccc1O2 | -1 | -2 | / | 0 | -2
COc1ccc(-c2nnc(N(C)C(=O)C3CCCO3)s2)cc1 (configuration not stated) | 0 | 13* | 1 | 1 | 3
CC(=O)Nc1nc(-c2ccc3c(c2)CCO3)cs1 | -1 | 11* | 0 | 0 | 2
C/C(=N/NC(=O)CSc1nnc(-c2ccccc2)n1-c1ccc(Cl)cc1)c1cccc(O)c1 | 0 | 7 | / | -1 | -1
Cn1cnnc1SCC(=O)NCc1ccccc1 | -2 | 12* | 0 | 1 | 1
O=C(NNC(=O)c1cccc(-n2cccc2)c1)c1ccccc1 | -1 | 3 | 1 | 3 | 0
O=C(NN=C1CCN(Cc2ccccc2)CC1)c1ccccc1 | 0 | 11* | 2 | 1 | 2

Screening data: PubChem BioAssay, The Scripps Research Institute Molecular Screening Center
